Of roughly 7,900 targets only a part is listed; those with a hit were picked by preference. About 0.6% of all pairs of compound and target were hits. Unmarked numbers belong to inactive results.
What was measured:
Test in all cases: log2 fold change, soluble protein after heating vs DMSO (PISA); higher = thermal stabilisation; K562 cells, 10 uM, 30 min; active = over 0.2 and 3.5 SD of the protein, either way, in both replicates (recomputed)
[1] = compound: CN1CCN(CCOc2cc(OC3CCOCC3)c3c(Nc4c(Cl)ccc5c4OCO5)ncnc3c2)CC1 [saracatinib]
Procedure, shortened: (§1)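 Soluble protein was defined as the supernatant after 21,000xg for 90 min. It came from K562 cells at 2×10^6 cells/mL given 10 μM compound for 30 min, heated in aliquots for 3 min across 48°C-58°C, pooled, and extracted in PBS with 0.5% NP-40 at 4°C, and was quantified by TMTpro 16plex LC-MS/MS with equalised channel sums. Thermal stability against control samples, from duplicates, is reported as log2 fold change.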

[2] = compound: CN1CCN(c2nc(C3=C(c4c[nH]c5ccccc45)C(=O)NC3=O)c3ccccc3n2)CC1 [sotrastaurin]
Procedure, shortened: as §1

[3] = compound: CN1CC[C@H](c2c(O)cc(O)c3c(=O)cc(-c4ccccc4Cl)oc23)[C@H](O)C1 [alvocidib]
Procedure, shortened: as §1

[4] = compound: CN1CCc2c(c3ccccc3n2Cc2ccc(C(=O)NO)cc2)C1 [Tubastatin A]
Procedure, shortened: as §1

[5] = compound: CNC(=O)C1=CC=CC=C1NC2=NC(=NC=C2Cl)NC3=C(C=C(C=C3)N4CCOCC4)OC
Procedure, shortened: as §1

[6] = compound: CNC(=O)c1ccc(Nc2ncc(C(F)(F)F)c(NCc3nccnc3N(C)S(C)(=O)=O)n2)cc1 [defactinib]
Procedure, shortened: as §1

[7] = compound: CNCc1ccc(-c2[nH]c3cc(F)cc4c3c2CCNC4=O)cc1 [rucaparib]
Procedure, shortened: as §1

[8] = compound: CNc1nc(-c2ccc3c(N)n[nH]c3c2)cc(N2C[C@@H](C(=O)NC3CCCCC3)CC[C@H]2C)n1
Procedure, shortened: as §1

[9] = compound: COC(=O)N[C@@H](C)CNc1nccc(-c2cn(C(C)C)nc2-c2cc(Cl)cc(NS(C)(=O)=O)c2F)n1 [encorafenib]
Procedure, shortened: as §1

[10] = compound: COC(=O)[C@H](CCSC)NC(=O)C1=C(C=C(C=C1)NC[C@H](CS)N)C2=CC=CC=C2
Procedure, shortened: as §1

UniProt Q9P2B2, sequence (Q9P2B2 whole entry, looked up): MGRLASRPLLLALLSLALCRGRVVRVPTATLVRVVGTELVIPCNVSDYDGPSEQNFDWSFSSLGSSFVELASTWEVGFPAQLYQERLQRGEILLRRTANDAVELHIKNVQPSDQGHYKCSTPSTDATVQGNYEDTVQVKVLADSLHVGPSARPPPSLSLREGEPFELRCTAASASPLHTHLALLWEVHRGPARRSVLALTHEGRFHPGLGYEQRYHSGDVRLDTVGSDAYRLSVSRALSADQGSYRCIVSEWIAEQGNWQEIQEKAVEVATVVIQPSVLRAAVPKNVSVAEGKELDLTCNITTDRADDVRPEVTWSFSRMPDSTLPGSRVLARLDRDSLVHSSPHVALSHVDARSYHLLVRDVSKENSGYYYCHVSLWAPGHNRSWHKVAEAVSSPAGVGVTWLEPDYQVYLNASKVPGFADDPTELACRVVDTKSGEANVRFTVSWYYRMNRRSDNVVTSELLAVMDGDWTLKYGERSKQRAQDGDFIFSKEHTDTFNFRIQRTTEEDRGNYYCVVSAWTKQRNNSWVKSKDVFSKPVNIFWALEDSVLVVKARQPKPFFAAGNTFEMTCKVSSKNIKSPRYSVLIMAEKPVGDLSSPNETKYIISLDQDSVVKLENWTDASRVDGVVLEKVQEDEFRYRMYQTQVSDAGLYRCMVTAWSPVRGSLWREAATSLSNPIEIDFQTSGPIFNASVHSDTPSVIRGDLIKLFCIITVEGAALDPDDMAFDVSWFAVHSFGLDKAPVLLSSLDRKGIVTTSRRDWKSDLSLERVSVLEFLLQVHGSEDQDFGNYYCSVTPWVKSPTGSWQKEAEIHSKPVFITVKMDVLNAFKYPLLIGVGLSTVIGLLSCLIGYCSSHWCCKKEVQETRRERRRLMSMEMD
UniProt Q29RF7, sequence (Q29RF7 whole entry, looked up): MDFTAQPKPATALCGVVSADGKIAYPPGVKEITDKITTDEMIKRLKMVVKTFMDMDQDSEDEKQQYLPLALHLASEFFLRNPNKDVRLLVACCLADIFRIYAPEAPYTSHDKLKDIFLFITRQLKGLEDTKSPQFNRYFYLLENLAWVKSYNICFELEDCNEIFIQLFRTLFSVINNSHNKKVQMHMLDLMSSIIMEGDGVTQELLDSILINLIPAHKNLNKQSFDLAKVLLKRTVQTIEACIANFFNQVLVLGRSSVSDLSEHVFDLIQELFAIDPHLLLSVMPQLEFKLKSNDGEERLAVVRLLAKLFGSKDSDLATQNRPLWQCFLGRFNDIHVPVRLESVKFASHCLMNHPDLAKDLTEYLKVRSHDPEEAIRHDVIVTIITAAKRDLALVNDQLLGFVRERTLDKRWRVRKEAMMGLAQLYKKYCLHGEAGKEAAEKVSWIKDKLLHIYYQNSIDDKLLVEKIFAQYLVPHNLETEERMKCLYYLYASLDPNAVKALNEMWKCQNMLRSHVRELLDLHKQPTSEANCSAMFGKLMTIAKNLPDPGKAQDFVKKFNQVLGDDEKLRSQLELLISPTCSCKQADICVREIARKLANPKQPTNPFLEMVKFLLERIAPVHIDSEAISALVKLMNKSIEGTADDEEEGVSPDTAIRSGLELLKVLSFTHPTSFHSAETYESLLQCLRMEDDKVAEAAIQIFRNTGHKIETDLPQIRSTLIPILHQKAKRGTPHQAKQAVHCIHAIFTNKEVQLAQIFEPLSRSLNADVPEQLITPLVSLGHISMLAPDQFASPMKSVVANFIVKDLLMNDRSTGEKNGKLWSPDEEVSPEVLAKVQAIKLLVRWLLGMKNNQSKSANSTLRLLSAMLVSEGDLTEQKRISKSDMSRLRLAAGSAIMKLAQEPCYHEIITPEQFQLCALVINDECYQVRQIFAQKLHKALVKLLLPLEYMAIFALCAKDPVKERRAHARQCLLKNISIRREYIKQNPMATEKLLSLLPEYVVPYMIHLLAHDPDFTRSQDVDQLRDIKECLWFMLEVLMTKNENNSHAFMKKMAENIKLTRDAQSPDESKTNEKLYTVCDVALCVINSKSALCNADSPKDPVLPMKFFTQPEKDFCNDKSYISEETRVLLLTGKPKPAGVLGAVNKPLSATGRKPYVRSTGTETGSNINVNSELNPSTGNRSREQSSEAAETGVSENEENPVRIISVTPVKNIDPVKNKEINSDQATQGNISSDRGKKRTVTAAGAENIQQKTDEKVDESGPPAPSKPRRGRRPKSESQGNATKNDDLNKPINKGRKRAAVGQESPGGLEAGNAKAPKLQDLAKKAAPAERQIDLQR
UniProt P78356, sequence (P78356 whole entry, looked up): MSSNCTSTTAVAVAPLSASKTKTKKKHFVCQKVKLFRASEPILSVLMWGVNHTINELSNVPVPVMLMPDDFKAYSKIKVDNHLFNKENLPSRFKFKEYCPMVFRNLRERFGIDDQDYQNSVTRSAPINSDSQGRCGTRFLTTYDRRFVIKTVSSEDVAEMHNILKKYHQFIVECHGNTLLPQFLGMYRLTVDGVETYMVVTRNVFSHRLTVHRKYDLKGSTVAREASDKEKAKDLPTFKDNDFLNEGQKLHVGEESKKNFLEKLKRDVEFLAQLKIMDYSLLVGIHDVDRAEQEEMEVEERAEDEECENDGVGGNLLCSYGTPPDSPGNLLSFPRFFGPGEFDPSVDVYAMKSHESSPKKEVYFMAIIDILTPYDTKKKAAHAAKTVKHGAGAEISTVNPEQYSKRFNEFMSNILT
UniProt Q10713, sequence (Q10713 whole entry, looked up): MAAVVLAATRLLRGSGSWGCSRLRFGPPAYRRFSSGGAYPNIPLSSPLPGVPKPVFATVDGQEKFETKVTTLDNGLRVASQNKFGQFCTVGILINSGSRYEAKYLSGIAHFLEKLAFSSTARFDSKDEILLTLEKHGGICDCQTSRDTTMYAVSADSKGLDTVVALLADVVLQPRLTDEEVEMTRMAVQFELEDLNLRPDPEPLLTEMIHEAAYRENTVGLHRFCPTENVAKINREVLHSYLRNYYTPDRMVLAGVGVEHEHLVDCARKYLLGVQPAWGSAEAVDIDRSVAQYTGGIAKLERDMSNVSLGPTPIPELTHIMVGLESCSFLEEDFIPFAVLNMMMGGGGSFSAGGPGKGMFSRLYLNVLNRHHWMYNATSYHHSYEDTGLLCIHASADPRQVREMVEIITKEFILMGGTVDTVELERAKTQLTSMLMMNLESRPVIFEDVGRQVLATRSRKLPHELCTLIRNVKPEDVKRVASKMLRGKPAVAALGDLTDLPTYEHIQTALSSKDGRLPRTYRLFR
UniProt O75400, sequence (O75400 whole entry, looked up): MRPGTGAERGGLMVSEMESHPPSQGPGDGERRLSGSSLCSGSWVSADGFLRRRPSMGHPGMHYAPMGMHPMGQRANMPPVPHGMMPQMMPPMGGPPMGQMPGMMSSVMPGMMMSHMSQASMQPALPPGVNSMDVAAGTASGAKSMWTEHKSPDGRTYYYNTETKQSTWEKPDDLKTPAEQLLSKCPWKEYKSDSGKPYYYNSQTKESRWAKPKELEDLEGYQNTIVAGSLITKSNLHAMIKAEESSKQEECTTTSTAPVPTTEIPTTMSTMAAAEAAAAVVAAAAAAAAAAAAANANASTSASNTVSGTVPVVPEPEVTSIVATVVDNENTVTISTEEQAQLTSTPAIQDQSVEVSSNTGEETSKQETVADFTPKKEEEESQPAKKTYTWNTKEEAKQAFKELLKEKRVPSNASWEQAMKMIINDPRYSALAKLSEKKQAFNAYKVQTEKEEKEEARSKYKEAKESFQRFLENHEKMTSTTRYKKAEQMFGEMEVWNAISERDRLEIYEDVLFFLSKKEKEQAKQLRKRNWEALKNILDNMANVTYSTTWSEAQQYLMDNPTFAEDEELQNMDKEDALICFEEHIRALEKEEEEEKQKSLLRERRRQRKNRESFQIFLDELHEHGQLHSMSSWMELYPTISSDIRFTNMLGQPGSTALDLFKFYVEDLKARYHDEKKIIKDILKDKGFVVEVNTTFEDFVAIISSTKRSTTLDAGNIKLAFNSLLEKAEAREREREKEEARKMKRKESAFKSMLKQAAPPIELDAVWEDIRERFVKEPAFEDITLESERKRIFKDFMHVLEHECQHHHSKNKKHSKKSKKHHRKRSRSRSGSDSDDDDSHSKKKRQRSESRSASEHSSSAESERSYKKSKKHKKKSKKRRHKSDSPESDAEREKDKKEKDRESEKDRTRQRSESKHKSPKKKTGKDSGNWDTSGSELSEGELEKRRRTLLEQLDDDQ
UniProt O15305, sequence (O15305 whole entry, looked up): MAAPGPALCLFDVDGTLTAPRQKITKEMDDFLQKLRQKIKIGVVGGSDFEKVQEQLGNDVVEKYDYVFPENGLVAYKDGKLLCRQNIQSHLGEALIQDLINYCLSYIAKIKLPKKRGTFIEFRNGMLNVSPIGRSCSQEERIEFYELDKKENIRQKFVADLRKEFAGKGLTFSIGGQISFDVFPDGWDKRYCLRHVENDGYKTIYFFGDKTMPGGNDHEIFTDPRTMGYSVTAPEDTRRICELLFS

Target | log2 fold change [1] | log2 fold change [2] | log2 fold change [3] | log2 fold change [4] | log2 fold change [5] | log2 fold change [6] | log2 fold change [7] | log2 fold change [8] | log2 fold change [9] | log2 fold change [10]
PSMD7 (UniProt P51665) | -0.018 | -0.028 | 0.088 | 0.001 | 0.015 | 0.079 | 0.063 | 0.022 | 0.03 | 0.017
PRKCG (UniProt P05129) | 0.011 | -0.373 | -0.076 | -0.025 | 0.088 | -0.015 | -0.021 | -0.164 | 0.19 | -0.02
PSMC2 (UniProt P35998) | -0.024 | -0.03 | 0.046 | -0.01 | -0.014 | 0.061 | 0.033 | 0.035 | 0.018 | 0.001
PSMC5 (UniProt P62195) | -0.041 | -0.004 | 0.065 | -0.013 | -0.028 | 0.066 | 0.025 | 0.065 | 0.02 | 0.009
PEA15 isoform 2 (UniProt Q15121) | 0.05 | -0.02 | -0.061 | -0.009 | -0.147 | -0.026 | -0.037 | 0.009 | 0.035 | 0.034
PMM2 (UniProt O15305) | -0.025 | 0.062 | 0.006 | -0.031 | -0.183 | 0.022 | 0.018 | -0.02 | -0.006 | 0.058
PDLIM7 (UniProt Q9NR12) | 0.002 | 0.016 | -0.032 | -0.022 | -0.014 | -0.083 | 0.002 | -0.013 | 0.021 | -0.021
PMPCA (UniProt Q10713) | -0.026 | -0.007 | -0.101 | -0.007 | 0.007 | -0.086 | -0.022 | 0.052 | -0.027 | -0.022
PTGFRN (UniProt Q9P2B2) | 0.029 | 0.082 | -0.029 | 0 | -0.092 | -0.049 | -0.024 | 0.056 | -0.004 | 0.053
PMM1 (UniProt Q92871) | 0.006 | 0.094 | -0.011 | -0.018 | -0.315 (active) | -0.007 | 0.095 | 0.028 | -0.017 | -0.023
PIP4K2B (UniProt P78356) | -0.021 | -0.088 | 0.204 | 0.022 | 0.179 | 0.176 | -0.035 | -0.083 | 0.049 | -0.108
PRPF40A (UniProt O75400) | -0.026 | -0.099 | -0.171 | 0.103 | -0.197 | -0.219 | 0.029 | -0.03 | 0.026 | -0.024
PELO (UniProt Q9BRX2) | -0.079 | -0.218 | -0.066 | 0.121 | -0.122 | -0.058 | 0.299 | 0.148 | 0.137 | 0.061
PDS5A (UniProt Q29RF7) | -0.094 | -0.62 (active) | -0.122 | -0.235 | 0.051 | -0.045 | -0.025 | 0.053 | 0.028 | 0.006
PECAM1 (UniProt P16284) | 0.062 | 0.062 | 0.005 | 0.096 | -0.076 | 0 | 0 | 0.003 | -0.092 | -0.007
PATL1 (UniProt Q86TB9) | -0.075 | -0.16 | -0.127 | -0.001 | -0.135 | -0.078 | 0.131 | 0.025 | 0.155 | -0.066
PCBP2 (UniProt F8VRH0) | 0.255 | -0.319 | 0.106 | 0.155 | 0.105 | 0.009 | 0.066 | -0.014 | 0.014 | 0.066
